The text below walks through data of PMC12136788.

In all, about 24,000 sequences were measured (“enrichment r”: median about 0.99, highest 2% from about 3.7 on). For the sample, the highest values were picked, then their nearest neighbours and some sequences at random.

To fix the notation:
T1: UNK ZnF1-3 (human, UniProt Q9C0B0 31-174)
T1 sequence: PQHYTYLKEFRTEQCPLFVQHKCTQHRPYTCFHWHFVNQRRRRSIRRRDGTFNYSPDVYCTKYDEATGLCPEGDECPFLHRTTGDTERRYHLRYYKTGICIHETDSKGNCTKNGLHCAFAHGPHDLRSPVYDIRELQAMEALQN

B1: chr1:39494447:39494448:+_ENSG00000168653_ENST00000372967|hu_mus|hu_hu_hu_mus_False|98_98 (ssRNA)
RNA: GGGAGUUCUACAGUCCGACGAUCGCACCGAGCGGCGAUCUUGUAGGGCUGUUCUGCGCUUAGGAACAUAAAGUGCCGGUCCAGGCUGAUGCCCAGCUUUUUCUGUAUGUCAAGGAAAGGCAUGGCUCUGCAGUGCCCUUGUCACAACAGAGGAUUGAGCAUCA
B2: chr16:75674161:75674162:-_ENSG00000065427_ENST00000302445|hu_hu|motif|central (ssRNA)
RNA: GGGAGUUCUACAGUCCGACGAUCCCUACCUGCCACCUUUAAGGUGAUGUCAGUCAGGUGAUCCCCAGGCUGCAGGUGACGGUAUUUUUGGAUGAAGUCAGUGAGUGAGAUGUCUACAUGGAACUUGUGUGGGUAUGGGUCUUCCAACAGAGGAUUGAGCAUCA
B3: 76004153_76004273_12107_CDS_ENSMUSG00000022565_ENSMUST00000071869|mouse|control|control (ssRNA)
RNA: GGGAGUUCUACAGUCCGACGAUCCUUCAUGGCCUGGAAGAGGGAGAUGAGUUUCCCAGAGUAGGGGUCCUUGUAGCCAGUGACGGCACGCUCAGCUGACAGCAGCUUGUCCUUGAACUCGGGGCCCACAAUACCCAUACGAACCAACAGAGGAUUGAGCAUCA
B4: chr11:93905761:93905762:+_ENSMUSG00000020859_ENSMUST00000103168|mus_mus|motif|central (ssRNA)
RNA: GGGAGUUCUACAGUCCGACGAUCCGCUGGCACCCCGGUAGAAAUAGAAAAGUGCACAAGCAGCAAAACAGAGAGAGAUACGGAGAUCGCAGAAUUAAUGACCACCGCCCCGCCAACAAAGCCAAACACAAACAGCAGCAUGCACAACAGAGGAUUGAGCAUCA
B5: chr13:113691719:113691720:-_ENSMUSG00000016018_ENSMUST00000022281|mus_hu|FALSE|FALSE (ssRNA)
RNA: GGGAGUUCUACAGUCCGACGAUCGUAUUCACCAGAAGAAAUCCAUCGGAAAUCCUUCCCAUCAAAUUUGCGGGCAUUUGUAAAUAAAACAGUUCUAGCUGGCAUGUUAAUUCCCAUAGCAAAGGUCUCCGUGGCAAAUAAGGCCAACAGAGGAUUGAGCAUCA
B6: chr7:135612788:135612789:-_ENSG00000105887_ENST00000393085|hu_mus|FALSE|FALSE (ssRNA)
RNA: GGGAGUUCUACAGUCCGACGAUCGCCAAGAGGUGAAAACAAAGGUCUCAAAACACCCUGUUGCAUUAUAUUGACUCAUAGACUGAUCAUGUGCCUUCCACUUCCUAGCAGAAUGUCCAACUCUAUAGCUGCUUGGCCUUUUGGCAACAGAGGAUUGAGCAUCA
B7: chr11:4127340:4127341:+_ENSG00000167325_ENST00000300738|hu_mus|hu_hu_hu_mus_False|28_38 (ssRNA)
RNA: GGGAGUUCUACAGUCCGACGAUCGGCAUAGUCAGGGUGCUUCGUGGUCAAGGUCGCGGCUGUCUCAGCAGCCAGGGUGUCCAGUUCCACUGUGGUGACCCCACUGUACAAGCCUUGGAUUACUUUCAUGGUGAUCUGAGCAGGCAACAGAGGAUUGAGCAUCA
B8: chr4:24541891:24541892:-_ENSG00000109606_ENST00000336812|perfect_dup|FALSE|FALSE (ssRNA)
RNA: GGGAGUUCUACAGUCCGACGAUCGGAUCCCAAUUCAGUCAGAUCUCCAUCAUCAUUUAAAGCAGCCAAAUAAUUCAAAAGUUCUAGGGCUCUCAUCAGAGUUUCAGGAGCUGGUGGGUCCAUAAAAUCAAAGUGUACCAAGUCCAACAGAGGAUUGAGCAUCA
B9: chr2:202488911:202488912:-_ENSG00000155755_ENST00000286196|hu_mus|hu_hu_hu_mus_False|18_68 (ssRNA)
RNA: GGGAGUUCUACAGUCCGACGAUCAUUGAAACAUUUUUCAUAAUCUCCAGUAGCAUUUCAGCAUUAUUAAUCAAAAACUCAAUUGUAAAUACAUGUAUCUUAUAAAAAUACACUUAAAUUUAAAAACGGGGAGCGCAGGCGCCACAACAGAGGAUUGAGCAUCA
B10: chr17:62500844:62500845:-_ENSG00000108654_ENST00000583239|hu_hu|FALSE|FALSE (ssRNA)
RNA: GGGAGUUCUACAGUCCGACGAUCCUUGAUAAAAAUUCUUCUCAAAUUUAGGCAGCUCAUCAAGAUUCCACUUCUUUUUAACUAAUUUCUCCCCAGGGUUUCCAAACUUCUUUCCAGAUAAGGGCCCUGCCCUACUUCCUCCAACAACAGAGGAUUGAGCAUCA
B11: chr2:202488911:202488912:-_ENSG00000155755_ENST00000286196|hu_mus|hu_hu_hu_mus_False|18_78 (ssRNA)
RNA: GGGAGUUCUACAGUCCGACGAUCAUUGAAACAUUUUUCAUAAUCUCCAGUAGCAUUCAGUAUUAUAGUAACAAAAGCUCAAUUGUAAAUACAUGUAUCUUAUAAAAAUACACUUAAAUUUAAAAACGGGGAGCGCAGGCGCCACAACAGAGGAUUGAGCAUCA
B12: chr2:202488911:202488912:-_ENSG00000155755_ENST00000286196|hu_mus|hu_hu_hu_mus_False|58_68 (ssRNA)
RNA: GGGAGUUCUACAGUCCGACGAUCAUUGAAACAUUUUUCAUAAUCUCCAGUAGCAUUUCAGCAUUAUUAAUCAAAAAAUCUAUUACAAAUACAUGUAUCUUAUAAAAAUACACUUAAAAACACGAGUGGGGAGCGCAGGCGCCACAACAGAGGAUUGAGCAUCA
B13: chr15:96529919:96529920:-_ENSMUSG00000022462_ENSMUST00000023099|mus_hu|FALSE|FALSE (ssRNA)
RNA: GGGAGUUCUACAGUCCGACGAUCUCUCUAUUCUCACGCAGACGUCUUCAGUGGGUUUCUCUCAGUCAAAUACAAAUCAUAAAAAACAAACAAAAAAUUUCCCCAAAUCCAACAACAGGCAGGAAAAAUAAUUUUAAUAAAAAACAACAGAGGAUUGAGCAUCA
B14: chr2:216981417:216981418:+_ENSG00000079246_ENST00000392132|hu_hu|hu_hu_hu_mus_True|48_48 (ssRNA)
RNA: GGGAGUUCUACAGUCCGACGAUCCUGAUACUGGUCCUUGCCAGCAAGGGCAUUAUCAGUGCCAUCUGUGCCAUAGAGGACUAACGCAAUCUCAUCCUUGCUCUCCGAAAAUACCUGUCGUUGGACAAACAUAGUCAUCACUUUCAACAGAGGAUUGAGCAUCA

The target in the assay is T1, UNK ZnF1-3. Nature of the assay: nsRBNS (natural sequence RNA bind-n-seq); RBNS binding buffer (assumed for nsRBNS): 25 mM Tris pH 7.5, 150 mM KCl, 3 mM MgCl2, 0.01% Triton X-100, 500 ug/ml BSA, 20 U/ml SUPERase-In, 4 C; UNK is unkempt and MSI1 is Musashi-1; names of the RNAs are library labels; protein concentration not given here; high values mean tight binding.
On to B1, for which the binding signal was determined as 0.548 enrichment R.
Under B2 stands 0.761 enrichment R; under B3, 1.29 enrichment R; under B4, 2.32 enrichment R.
B5 registered a binding signal of 1.77 enrichment R.
As for B6, the figure is 1.02 enrichment R; as for B7, 1.08 enrichment R.
Under B8 stands 1.58 enrichment R; under B9, 7.64 enrichment R.
Under B10 stands 1.55 enrichment R.
B11 registered a binding signal of 5.43 enrichment R.
As for B12, the figure is 14 enrichment R.
As for B13, the figure is 3.81 enrichment R; as for B14, 0.666 enrichment R.
